Assay outcomes: PubChem, National Center for Advancing Translational Sciences (NCATS)
Compounds with a hit are over-represented: about 21% of the library has one in this group of screens.
IL-1B inflam inh – qHTS for Inhibitors of Inflammasome Signaling: IL-1-beta AlphaLISA Primary Screen; activity change, % at 57.5 µM; 4.7% of 360,000 active; THP-1 LPS/ATP IL-1B secretion, AlphaLISA, 16 h; stronger effect = lower value; in the data active = activity change below about -50%; inconclusive = mostly about -30% to -49%
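Secreted IL-1B measured by AlphaLISA bead assay after 16 h compound exposure of THP-1 cells; compounds (final up to 57.5 uM) added 1 h before LPS (250 ng/mL) and ATP (1.25 mM) stimulation; lower signal means less secretion.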
TDP1 cell noCPT – qHTS for Inhibitors of human tyrosyl-DNA phosphodiesterase 1 (TDP1): qHTS in cells in absence of CPT | DT40 Tdp1-/- hTDP1 cells, no CPT, ATP luminescence, 48 h | AID 686978, 2013 | Potency, µM (doses to about 46.2 µM), hits mostly inhibitors | 15% of 420,000 active; also: nearly all actives have a fitted effect of over 55% in size
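Luminescent ATP content (CellTiter-Glo) served as the growth readout. Knockout chicken DT40 cells expressing human TDP1 were exposed to compounds without camptothecin for a minimum 48 hr at 37 °C.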
DRD3 agonist – qHTS of D3 Dopamine Receptor Agonist: qHTS. D(3) dopamine receptor (Homo sapiens), P35462. D3R DiscoveRx beta-arrestin cells, luminescence, 90 min. max activation, %. 0.58% of 410,000 active. AID 652048, 2013; in the data active = max activation above about 30%
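Agonist mode: compounds and dopamine controls were applied to plated cells for 90 min at 37 degrees C after an overnight attachment at 1500 cells/well. Luminescent read-out followed 30 - 60 minutes at room temperature with DiscoveRx detection reagent.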
ClpP mod – qHTS Assay for Activators of ClpP | 1.9% of 340,000 active | AID 651965, 2013 | ATP-dependent Clp protease proteolytic subunit (Bacillus subtilis (strain 168)), P80244 | Potency, µM (series often up to 57.5 µM) | purified B. subtilis ClpP, FRET peptide cleavage, 20 min; active = well fitted falling curve with a large enough effect; inconclusive = small, poorly fitted or top-dose-only effect; inactive = no such curve, though single readings can be large or run the other way; also: the source files actives as falling curves though it sought activators and does not explain the sign; nearly all actives have a fitted effect of over 65% in size
Target sequence (P80244 whole entry, looked up): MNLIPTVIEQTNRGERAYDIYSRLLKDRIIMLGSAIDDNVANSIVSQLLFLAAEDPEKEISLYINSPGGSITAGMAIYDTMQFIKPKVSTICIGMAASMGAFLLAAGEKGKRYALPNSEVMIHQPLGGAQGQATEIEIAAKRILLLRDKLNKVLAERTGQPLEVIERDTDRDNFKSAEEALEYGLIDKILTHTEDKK
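FRET quenching reversal measured ClpP activation: 10 microg/mL B. subtilis ClpP at pH 8 with the FRET-FV decapeptide, read at 430 nm after 320 nm excitation. The 20-min minus 0-min signal was scaled between DMSO/no-enzyme wells and ADEP (5.8 microM final).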
DRD3 antagonist – qHTS of D3 Dopamine Receptor Antagonist: qHTS | D3R cells, DiscoveRx beta-arrestin luminescence, antagonist mode; stronger effect = lower value | 2.5% of 360,000 active | max response, negative = inhibition, %; in the data active = max response below about -50%; inconclusive = no clear call, values can overlap the other calls
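Cells plated overnight at 1500 cells/well, then exposed to library compounds with dopamine controls for 90 minutes at 37 degrees C. DiscoveRx reagent added for 30–60 minutes at room temperature; luminescence read, quantitative HTS format.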
TDP1 cell CPT – qHTS for Inhibitors of human tyrosyl-DNA phosphodiesterase 1 (TDP1): qHTS in cells in presence of CPT; chicken DT40 Tdp1-/-;hTDP1 cells + 20 nM CPT, ATP luminescence, 48 h; AID 686979, 2013; Potency, µM (top dose mostly 46.2 µM), most hits filed as inhibitors; 12% of 420,000 active; also: nearly all actives have a fitted effect of over 55% in size
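Chicken DT40 Tdp1-/- cells complemented with human TDP1, 400 cells/well, exposed to compounds plus 20 nM camptothecin for at least 48 h at 37 C; viability read as ATP content by CellTiter-Glo luminescence.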
A number is an active result; - = inactive; ? = inconclusive; . = not tested or not shown. Unless noted, calls follow the shape of the dose curve; as a rule, active = well fitted inhibition curve with a large enough effect; inconclusive = small, poorly fitted or top-dose-only effect; inactive = flat fitted curve, though single readings scatter.

SMILES | IL-1B inflam inh | TDP1 cell noCPT | DRD3 agonist | ClpP mod | DRD3 antagonist | TDP1 cell CPT
COC(=O)c1cc(=O)c2c(ccc3oc(=O)ccc32)[nH]1 | - | - | - | - | - | -
O=C1c2ccccc2C(=O)N1CCOc1ccccc1 | - | - | - | - | - | -
CC(C)N(CCNC(=O)COc1ccc2oc3c(c2c1)CCCC3)C(C)C | -77.3 | 23.1µM | - | - | - | ?
CCCN(C(=O)CSc1nnc2ccccn12)C1CCS(=O)(=O)C1 (configuration not stated) | - | - | - | - | - | -
O=C1CCc2cc(S(=O)(=O)NCc3ccccc3)cc3c2N1CC3 | - | - | - | - | - | -
COc1ccccc1N(CC(=O)N/N=C/c1ccc(OCC(=O)NCc2ccco2)cc1)S(=O)(=O)c1ccc(C)cc1 | - | 13µM | - | - | - | ?
Cc1cc(Nc2ccc(Cl)cc2)nc(-c2ccccc2O)n1 | - | 26µM | - | - | - | ?
CCCCn1cnc2cc(NCc3ccccc3Cl)ccc21 | . | ? | - | - | . | ?
O=C(OCc1ccccc1)N1CCC2CC1c1ccc(N3CCNCC3)cc12 (configuration not stated) | - | 7.31µM | - | - | - | 9.2µM
O=C(NCCn1cc(SCc2ccc(Cl)cc2)c2ccccc21)c1cccs1 | . | ? | - | - | . | ?
CN(C)c1ccc(-c2cc3ccccc3c(=O)o2)cc1 | - | - | - | - | - | -
Cn1c(SCC(=O)Nc2nccs2)nnc1-c1ccccn1 | - | - | - | - | - | -
COc1cc(OC)cc(N2C(=O)CSC23C(=O)Nc2ccccc23)c1 (configuration not stated) | . | . | - | - | . | .
CCOCCC(=O)Nc1ccc2c(c1)c(=O)n(C)n2C/C=C/c1ccccc1 | - | 3.3µM | - | - | - | 4.6µM
O=C(NC(NC(=S)Nc1ccc(Cl)cc1)C(Cl)(Cl)Cl)c1ccco1 (configuration not stated) | -102 | ? | - | - | - | ?
O=C(Nc1ccccc1)Nc1nnc(SCc2ccc(Cl)cc2)s1 | - | - | - | - | - | ?
COc1cc2nc(CN(C)Cc3nc4ccccc4c(=O)[nH]3)[nH]c(=O)c2cc1OC | - | 13µM | - | - | - | 13µM
CCOC(=O)c1ccc(N(CC2CO2)S(=O)(=O)c2ccc(C)cc2)cc1 (configuration not stated) | ? | 16µM | - | . | - | 13µM
COc1cc2nc(CN3CCC(C(O)(c4ccccc4)c4ccccc4)CC3)[nH]c(=O)c2cc1OC | - | 18µM | - | - | - | ?
Cc1c(Cl)cccc1NC(=O)CCN1CCCCC1 | - | - | - | - | -58 | -
OC1CCC(Nc2ccn3nc(-c4cccc(Cl)c4)cc3n2)CC1 (configuration not stated) | - | ? | - | - | - | ?
CC(=O)c1cccc(OCC(=O)Nc2ccccc2N2CCOCC2)c1 | ? | ? | - | - | - | 18µM
CCC(=O)Nc1nc2ccccc2n1CCN1CCOCC1 | - | - | - | - | - | -
O=C(Nc1cccc(-c2ccc(F)cc2)c1)C1CCCN(Cc2cccnc2)C1 (configuration not stated) | ? | ? | - | - | - | ?
COc1ccc(-c2[nH]ncc2C(=O)NCc2cccc(F)c2)cc1 | . | - | - | - | . | -
CCOP1(=O)C=C(Sc2ccc([N+](=O)[O-])cc2[N+](=O)[O-])C(C)(C)O1 (configuration not stated) | - | - | - | - | - | -
COc1cc(OC)c(OC)cc1/C=C1/Cc2ccccc2C1=O | - | - | - | - | - | -
CCCCOc1ccc(C(=O)Nc2ccc(SC(F)F)cc2)cc1OC | - | ? | - | - | ? | -
